In PubChem BioAssay AID1159580 (chemical genetic matrix, 2015):
The whole screen tested about 5,500 compounds, of which about 2,000 (36%) were called active. Roughly 18% stayed inconclusive and do not appear here. The list shows a part of the results. Values without a mark were called inactive. No stated cut-off is given here; in the data, active means normalized growth mostly below about 0.91 (no sharp cut-off); inconclusive means no clear call, values can overlap the other calls; inactive means mostly above about 0.92.

Assay: chemical genetic growth profiling, strain panel (AID 1159580);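 further: tested at 20 µM; growth read once vehicle control cultures reached saturation at 30 °C; 1 = growth at the plate median or of vehicle wells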
Conditions: S. cerevisiae deletion strains, growth OD

CCC(=O)c1ccc(-c2ccccc2)cc1
normalized growth (locus YAL013W, strain DEP1, stronger effect = lower value): 0.948 | normalized growth (locus YBR229C, strain ROT2, stronger effect = lower value): 0.93 | normalized growth (locus YCL061C, strain MRC1, stronger effect = lower value): 0.904 (active) | normalized growth (locus YDL101C, strain DUN1, stronger effect = lower value): 0.918 | normalized growth (locus YDL134C, strain PPH21, stronger effect = lower value): 0.963 | normalized growth (locus YDR150W, strain NUM1, stronger effect = lower value): 0.899 | normalized growth (locus YEL061C, strain CIN8, stronger effect = lower value): 0.895 (active) | normalized growth (locus YGR078C, strain PAC10, stronger effect = lower value): 0.935 | normalized growth (locus YGR229C, strain SMI1, stronger effect = lower value): 0.978 | normalized growth (locus YHR030C, strain SLT2, stronger effect = lower value): 0.502 (active) | normalized growth (locus YHR087W, strain rtc3, stronger effect = lower value): 0.939 | normalized growth (locus YJR043C, strain POL32, stronger effect = lower value): 0.912 (active) | normalized growth (locus YJR075W, strain HOC1, stronger effect = lower value): 0.912 | normalized growth (locus YLR039C, strain RIC1, stronger effect = lower value): 0.765 (active) | normalized growth (locus YLR058C, strain SHM2 (second series), stronger effect = lower value): 0.953 | normalized growth (locus YLR085C, strain ARP6, stronger effect = lower value): 0.631 (active) | normalized growth (locus YLR262C, strain YPT6, stronger effect = lower value): 0.727 (active) | normalized growth (locus YML094W, strain GIM5, stronger effect = lower value): 0.934 | normalized growth (locus YMR219W, strain ESC1, stronger effect = lower value): 0.957 | normalized growth (locus YMR263W, strain SAP30, stronger effect = lower value): 0.905 | normalized growth (locus YNL153C, strain GIM3, stronger effect = lower value): 0.924 (active) | normalized growth (locus YNL298W, strain CLA4 (second series), stronger effect = lower value): 0.821 (active) | normalized growth (locus YNL322C, strain KRE1, stronger effect = lower value): 0.968 | normalized growth (locus YNR030W, strain Alg12, stronger effect = lower value): 0.936 | normalized growth (locus YOL006C, strain TOP1, stronger effect = lower value): 0.568 (active) | normalized growth (locus YPL055C, strain LGE1, stronger effect = lower value): 0.831 | normalized growth (locus YPL241C, strain CIN2, stronger effect = lower value): 0.863 | normalized growth (locus YPR135W, strain CTF4, stronger effect = lower value): 0.58 (active)
